Laboratory results: PubChem BioAssay AID1159580 (chemical genetic matrix, 2015)
About 2,000 (36%) of roughly 5,500 compounds were called active. Another 18% or so got no clear call; they are omitted. Cut-off read from the data, not from the text of the source: active = normalized growth mostly below about 0.91 (no sharp cut-off); inconclusive = no clear call, values can overlap the other calls; inactive = mostly above about 0.92. The list shows a part of the results.

Test: chemical genetic growth profiling, strain panel (AID 1159580);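 note: tested at 20 µM; growth read once vehicle control cultures reached saturation at 30 °C; 1 = growth at the plate median or of vehicle wells; lower values mean less growth of the strain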
Conditions: S. cerevisiae deletion strains, growth OD

Measured: normalized growth

CNC(=O)Oc1cccc2c1OC(C)(C)O2
inactive: locus YAL013W, strain DEP1, active compounds read low 1.01 | locus YAL021C, strain ccr4, active compounds read low 0.991 | locus YAL026C, strain drs2, active compounds read low 1 | locus YAL030W, strain snc1, active compounds read low 1.01 | locus YBL061C, strain skt5, active compounds read low 1 | locus YBR009C, strain hhf1, active compounds read low 1 | locus YBR021W, strain FUR4, active compounds read low 1.03 | locus YBR023C, strain chs3, active compounds read low 1 | locus YBR171W, strain sec66, active compounds read low 1.01 | locus YBR229C, strain ROT2, active compounds read low 1.02 | locus YBR231C, strain swc5, active compounds read low 1 | locus YBR279W, strain paf1, active compounds read low 0.994 | locus YCL011C, strain gbp2, active compounds read low 1 | locus YCL016C, strain dcc1, active compounds read low 1 | locus YCL029C, strain bik1, active compounds read low 0.999 | locus YCL061C, strain MRC1, active compounds read low 0.998 | locus YCL069W, strain vba3, active compounds read low 0.998 | locus YCR088W, strain abp1, active compounds read low 1 | locus YDL005C, strain med2, active compounds read low 0.996 | locus YDL035C, strain GPR1, active compounds read low 1.02 | locus YDL040C, strain nat1, active compounds read low 1 | locus YDL074C, strain BRE1, active compounds read low 1.07 | locus YDL101C, strain DUN1, active compounds read low 1.03 | locus YDL134C, strain PPH21, active compounds read low 1.02 | locus YDL185W, strain tfp1, active compounds read low 0.995 | locus YDL192W, strain arf1, active compounds read low 0.993 | locus YDR001C, strain nth1, active compounds read low 1 | locus YDR069C, strain doa4, active compounds read low 1 | locus YDR101C, strain arx1, active compounds read low 0.989 | locus YDR137W, strain rgp1, active compounds read low 1.05 | locus YDR150W, strain NUM1, active compounds read low 1.02 | locus YDR159W, strain sac3, active compounds read low 0.988 | locus YDR162C, strain NBP2, active compounds read low 1.02 | locus YDR195W, strain ref2 0.967 | locus YDR297W, strain sur2, active compounds read low 0.997 | locus YDR318W, strain mcm21, active compounds read low 0.996 | locus YDR334W, strain swr1, active compounds read low 1.01 | locus YDR335W, strain msn5, active compounds read low 0.995 | locus YDR388W, active compounds read low 0.996 | locus YDR392W, strain spt3, active compounds read low 0.814 | locus YDR502C, strain sam2, active compounds read low 0.997 | locus YEL003W, strain gim4, active compounds read low 0.999 | locus YEL037C, strain rad23, active compounds read low 0.998 | locus YEL061C, strain CIN8 (second series), active compounds read low 1.01 | locus YEL061C, strain CIN8, active compounds read low 1.01 | locus YER015W, strain faa2, active compounds read low 1 | locus YER016W, strain bim1, active compounds read low 0.998 | locus YER110C, active compounds read low 1 | locus YER111C, strain swi4, active compounds read low 0.992 | locus YER155C, strain BEM2 (second series), active compounds read low 0.998 | locus YER155C, strain BEM2, active compounds read low 1.02 | locus YER167W, strain BCK2, active compounds read low 1.01 | locus YFR010W, strain ubp6, active compounds read low 0.987 | locus YGL078C, strain dbp3, active compounds read low 0.99 | locus YGL086W, strain mad1, active compounds read low 0.996 | locus YGL167C, strain pmr1, active compounds read low 1 | locus YGL173C, strain kem1, active compounds read low 1 | locus YGL227W, strain vid30, active compounds read low 0.999 | locus YGL240W, strain doc1, active compounds read low 0.986 | locus YGL248W, strain PDE1, active compounds read low 1.01 | locus YGL253W, strain hxk2, active compounds read low 1 | locus YGR078C, strain PAC10, active compounds read low 1.02 | locus YGR135W, strain pre9, active compounds read low 0.999 | locus YGR229C, strain SMI1, active compounds read low 1.03 | locus YGR252W, strain gcn5, active compounds read low 0.941 | locus YHR013C, strain ard1, active compounds read low 0.946 | locus YHR027C, strain rpn1, active compounds read low 1.01 | locus YHR030C, strain SLT2, active compounds read low 1.02 | locus YHR079C, strain IRE1 (second series), active compounds read low 0.99 | locus YHR094C, strain hxt1, active compounds read low 0.995 | locus YHR129C, strain ARP1, active compounds read low 1.02 | locus YHR142W, strain chs7, active compounds read low 1 | locus YHR200W, strain rpn10, active compounds read low 0.995 | locus YIL066C, strain RNR3, active compounds read low 1.02 | locus YIL073C, strain SPO22, active compounds read low 0.954 | locus YIL125W, strain kgd1, active compounds read low 1 | locus YIR030C, strain dcg1, active compounds read low 0.995 | locus YJL092W, strain hpr5, active compounds read low 1 | locus YJL095W, strain BCK1 (second series), active compounds read low 0.997 | locus YJL095W, strain BCK1, active compounds read low 1.04 | locus YJL115W, strain asf1, active compounds read low 0.997 | locus YJL129C, strain trk1, active compounds read low 1.02 | locus YJL134W, strain LCB3, active compounds read low 1.02 | locus YJL154C, strain vps35, active compounds read low 1 | locus YJL164C, strain tpk1, active compounds read low 0.991 | locus YJL166W, strain qcr8, active compounds read low 0.992 | locus YJL168C, strain set2, active compounds read low 0.991 | locus YJL187C, strain SWE1 (second series), active compounds read low 1.01 | locus YJL187C, strain SWE1, active compounds read low 1.01
